Measurements reported in PubChem BioAssay.
Values joined by “and” are separate entries in the source; they are usually repeats but may differ in a detail not shown here. Identical values can stand only once. Active and inactive are the calls of the source.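 The calls were made as follows, unless noted: active = normalized viability below 100% at a tested concentration; inactive = the rest.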

Key:
[1] = molecular target: 6-phosphogluconate dehydrogenase, decarboxylating (Homo sapiens) (UniProt P52209); test: 6PGD enzyme inhibitors, primary screen, biochemical, human, recombinant enzyme, NADPH absorbance (AID 1159550;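 active = at least 20% inhibition of 6-phosphogluconate dehydrogenase activity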); conditions: recombinant 6PGD, NADPH absorbance 341 nm; at 10 µM; stronger effect = higher value
[2] = hESC survival regulators, cell-based (AID 493140; call rule not given here;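 also: cells exposed to compounds for four days before counting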); conditions: human embryonic stem cell survival screen; stronger effect = higher value
[3] = liver-stage malaria parasite growth inhibition, primary screen, cell-based, HepG2, luciferase luminescence, HepG2 viability (AID 624349; in the data active = parasite load remaining mostly below about 12%, no sharp cut-off; inactive = mostly above about 10%;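 also: 100% = mean of DMSO negative control wells on the same plate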); conditions: P. berghei liver stage in HepG2, luciferase luminescence, concentration not given here; parasite load remaining: stronger effect = lower value; viability: measured here: HepG2 viability without parasites
[4] = Cy5 fluorescence interference with SSB-bound oligo, artefact control for HCV NS3 helicase inhibitor project, biochemical, NIH Clinical Collection, E. coli SSB (AID 743268; call rule not given here)
[5] = test system: Hepatitis C virus NS3 helicase; test: HCV NS3 helicase inhibitors, primary screen, biochemical, fluorescence polarization, NIH Clinical Collection (AID 743270; call rule not given here); conditions: NS3 helicase binding to Cy5-dT15 DNA, stronger effect = higher value, concentration not given here
[6] = molecular target: Single-stranded DNA-binding protein (Escherichia coli (strain K12)) (UniProt P0AGE0); test: E. coli SSB displacement from DNA, counter-screen for HCV NS3 helicase inhibitor project, biochemical, fluorescence polarization, NIH Clinical Collection (AID 743271; in the data active = inhibition above about 28%); conditions: stronger effect = higher value, concentration not given here
[7] = fluorescence interference in NS3h assay format, artefact control for HCV NS3 helicase inhibitor project, biochemical, NIH Clinical Collection (AID 743272; call rule not given here;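 also: HCV NS3 helicase with a Cy5 labelled single stranded DNA probe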); conditions: fluorescence interference counterscreen, stronger effect = lower value
[8] = differential killing of epithelial or mesenchymal cells, primary screen, imaging, PC-3E GFP, TEM4-18 mCherry, co-culture (AID 1345086;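 active = compounds killing one labelled cell type while sparing the other, by normalised counts and ratio limits, not self-fluorescent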;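 also: cells exposed to compound for 72 h before imaging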;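 as to red/green cell ratio (normalised): normalised mesenchymal count divided by normalised epithelial count so high means epithelial killing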); conditions: imaging cell counts, at 1 µM
[9] = sensitizers of A549 cells to miR-34 induction, primary screen, imaging, A549 dox-inducible miR-34, nuclei and caspase counts (AID 1347080;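 active = compounds whose cell count with miR-34 switched on is under 0.7 times the count with it off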); conditions: A549 miR-34 inducible, Hoechst nuclei count, 48 h
[10] = survival rescue of mitochondrial mutant cells in low glucose, primary screen, MELAS cybrids, Rieske KO mouse fibroblasts, CellTiter-Glo (AID 1508586;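 active = mean z-score across replicates of 1.96 or higher in either the MELAS or the Rieske mutant cell line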;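 also: z relative to plate mean and SD of compound and empty wells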)
[11] = ovarian cancer cell viability with rucaparib, profiling panel, oncology-focused library, rucaparib conditional (AID 1508598); conditions: patient-derived ovarian cancer cells, CellTiter-Glo viability, 144 h, stronger effect = lower value
[12] = molecular target: NAD(+) hydrolase SARM1 (Homo sapiens) (UniProt Q6SZW1); test: SARM1 TIR NADase inhibitors, cell lysate, NAD-Glo luminescence (AID 1508614;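 active = compound whose remaining NAD level is above about 45 nM, limit read from the data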;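 also: higher remaining NAD means stronger inhibition of SARM1 NADase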); conditions: SAM-TIR HEK293T lysate NADase, at 1 µM, stronger effect = higher value
[13] = viability rescue of complex I mutant cybrids, primary screen, cell-based, galactose medium, ATP luminescence (AID 1645843;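 active = z-score of at least 1.8 in each of two replicates, scored against plate mean and spread of sample wells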;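 also: positive z means more ATP and so rescue of galactose-driven cybrid death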); conditions: complex I mutant cybrid cells, 72 h, stronger effect = higher value
[14] = test system: F380Y; test: modulators of BK channel variants, profiling panel, selectivity assay, cell-based, U2OS BacMam, thallium flux, beta subunits (AID 1259406;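 active = thallium flux through the channel raised or lowered by more than 3 SD from vehicle-only wells, actives on both sides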;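 also: initial slope of Thallos dye fluorescence rise after thallium is added; log ratio against the mean of 0.3% DMSO vehicle wells on the same plate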); conditions: at 30 µM
[15] = test system: F380Y/beta2Delta; test: as above; conditions: at 30 µM
[16] = molecular target: Calcium-activated potassium channel subunit alpha-1 (Homo sapiens) + Leucine-rich repeat-containing protein 26 (Homo sapiens) (UniProt Q12791+Q2I0M4); test: as above; conditions: F380Y/Slo1WT/gamma1, at 30 µM
[17] = test system: R275C; test: as above; conditions: at 30 µM
[18] = test system: R275C/beta1; test: as above; conditions: at 30 µM
[19] = test system: R275C/beta2Delta; test: as above; conditions: at 30 µM

Sequence of 6-phosphogluconate dehydrogenase, decarboxylating (Homo sapiens) (P52209 whole entry, looked up): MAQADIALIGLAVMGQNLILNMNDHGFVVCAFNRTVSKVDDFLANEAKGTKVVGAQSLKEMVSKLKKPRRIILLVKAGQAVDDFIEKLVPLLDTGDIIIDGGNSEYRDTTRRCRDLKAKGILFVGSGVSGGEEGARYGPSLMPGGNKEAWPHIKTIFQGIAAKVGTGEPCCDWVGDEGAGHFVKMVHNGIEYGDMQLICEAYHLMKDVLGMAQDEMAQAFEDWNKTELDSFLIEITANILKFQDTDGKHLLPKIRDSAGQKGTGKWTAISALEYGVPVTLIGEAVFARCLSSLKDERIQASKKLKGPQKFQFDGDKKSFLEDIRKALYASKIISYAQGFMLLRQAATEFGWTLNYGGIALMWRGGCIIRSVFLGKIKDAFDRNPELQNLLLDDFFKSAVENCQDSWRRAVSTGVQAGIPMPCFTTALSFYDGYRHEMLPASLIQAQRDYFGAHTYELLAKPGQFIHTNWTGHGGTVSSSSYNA
Sequence of Calcium-activated potassium channel subunit alpha-1 (Homo sapiens) + Leucine-rich repeat-containing protein 26 (Homo sapiens) (Q2I0M4 whole entry, looked up, one chain of several): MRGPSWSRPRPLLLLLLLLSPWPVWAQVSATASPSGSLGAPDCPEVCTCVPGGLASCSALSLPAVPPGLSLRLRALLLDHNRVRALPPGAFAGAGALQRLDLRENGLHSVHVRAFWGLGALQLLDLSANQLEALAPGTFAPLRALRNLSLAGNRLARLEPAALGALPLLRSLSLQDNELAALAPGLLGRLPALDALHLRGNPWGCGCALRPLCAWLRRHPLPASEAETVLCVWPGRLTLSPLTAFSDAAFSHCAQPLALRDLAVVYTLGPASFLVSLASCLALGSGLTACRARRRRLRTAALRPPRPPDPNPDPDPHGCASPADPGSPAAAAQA
Sequence of NAD(+) hydrolase SARM1 (Homo sapiens) (Q6SZW1 whole entry, looked up): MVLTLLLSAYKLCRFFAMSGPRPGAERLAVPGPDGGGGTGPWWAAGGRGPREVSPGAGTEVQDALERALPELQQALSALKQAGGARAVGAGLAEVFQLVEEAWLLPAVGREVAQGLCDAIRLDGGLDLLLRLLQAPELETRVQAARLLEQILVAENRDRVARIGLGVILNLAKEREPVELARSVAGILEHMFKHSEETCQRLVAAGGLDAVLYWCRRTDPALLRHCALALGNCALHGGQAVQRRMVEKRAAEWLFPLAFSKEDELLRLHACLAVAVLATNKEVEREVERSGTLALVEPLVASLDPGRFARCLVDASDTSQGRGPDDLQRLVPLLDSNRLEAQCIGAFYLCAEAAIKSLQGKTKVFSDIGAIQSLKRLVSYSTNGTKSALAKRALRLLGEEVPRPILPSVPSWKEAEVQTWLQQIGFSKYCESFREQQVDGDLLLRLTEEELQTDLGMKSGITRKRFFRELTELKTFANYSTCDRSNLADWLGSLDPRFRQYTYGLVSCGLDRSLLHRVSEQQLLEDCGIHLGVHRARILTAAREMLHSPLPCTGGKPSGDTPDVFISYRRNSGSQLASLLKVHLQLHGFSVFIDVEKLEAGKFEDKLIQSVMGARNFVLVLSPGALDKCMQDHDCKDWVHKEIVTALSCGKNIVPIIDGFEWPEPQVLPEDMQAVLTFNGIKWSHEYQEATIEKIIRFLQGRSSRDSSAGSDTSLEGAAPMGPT

## CC(=O)NC(Cc1c[nH]c2ccccc12)C(N)=O (stereo not drawn)
[1]
  inhibition: -11.6% (inactive)

## CC1OC(OC2C(O)COC(OC3C(C)OC(OC4C(OC(=O)C56CCC(C)(C)CC5C5=CCC7C8(C)CCC(OC9OC(CO)C(O)C(O)C9O)C(C)(C)C8CCC7(C)C5(C)CC6O)OCC(O)C4O)C(O)C3O)C2O)C(O)C(O)C1O (stereo not drawn)
[1]
  inhibition: -33.1% (inactive)

## CC(C)n1c(/C=C/[C@@H](O)C[C@@H](O)CC(=O)O)c(-c2ccc(F)cc2)c2ccccc21
[2]
  survival: 2.5 (inactive)
[3]
  parasite load remaining: 164% (inactive) and 130% (inactive)
  viability: 82.3% and 114%
[4]
  fluorescence ratio: 1.05 (inactive)
[5]
  inhibition: -2.27% (inactive)
[6]
  inhibition: 2.57% (inactive)
[7]
  fluorescence ratio: 1.03 (inactive)
[8]; actives lie on both sides, counts scaled to control wells, 1 = unselective
  red/green cell ratio (normalised): 0.7 (inactive)
[8]; measured here: epithelial PC-3E GFP cell survival
  normalised cell number: 0.75
[8]; measured here: mesenchymal TEM4-18 mCherry cell survival
  normalised cell number: 0.53
[9]; stronger effect = lower value, cell number ratio, induced over uninduced
  fold change: 1.1 (inactive) and 1.08 (inactive)
[9]; measured here: relative caspase fold change +Dox/-Dox
  fold change: 0.844 and 2.14
[9]; measured here: total cells with miR-34 induction, stronger effect = lower value
  cell count: 1760 and 2100
[9]; measured here: total cells without miR-34 induction
  cell count: 1610 and 1940
[10]; MELAS cybrid survival, CellTiter-Glo 48 h, stronger effect = higher value
  z-score: -1.26 (inactive)
[10]; Rieske KO mouse fibroblast survival, CellTiter-Glo 72 h
  z-score: -0.983
[11]; at 0.000305 µM, OCI-C5x cells, with rucaparib 10 µM, 100% = cells with rucaparib alone
  viability: 102% (inactive)
[11]; at 0.000305 µM, OCI-C5x cells, without rucaparib
  viability: 102% (inactive)
[11]; at 0.000305 µM, OCI-P5x cells, with rucaparib 20 µM, 100% = cells with rucaparib alone
  viability: 86.5% (active)
[11]; at 0.000305 µM, OCI-P5x cells, without rucaparib
  viability: 89.2% (active)
[11]; at 0.00122 µM, OCI-C5x cells, with rucaparib 10 µM, 100% = cells with rucaparib alone
  viability: 102% (inactive)
[11]; at 0.00122 µM, OCI-C5x cells, without rucaparib
  viability: 109% (inactive)
[11]; at 0.00122 µM, OCI-P5x cells, with rucaparib 20 µM, 100% = cells with rucaparib alone
  viability: 89.7% (active)
[11]; at 0.00122 µM, OCI-P5x cells, without rucaparib
  viability: 88.8% (active)
[11]; at 0.00488 µM, OCI-C5x cells, with rucaparib 10 µM, 100% = cells with rucaparib alone
  viability: 92% (active)
[11]; at 0.00488 µM, OCI-C5x cells, without rucaparib
  viability: 96.6% (active)
[11]; at 0.00488 µM, OCI-P5x cells, with rucaparib 20 µM, 100% = cells with rucaparib alone
  viability: 82.4% (active)
[11]; at 0.00488 µM, OCI-P5x cells, without rucaparib
  viability: 87.2% (active)
[11]; at 0.0195 µM, OCI-C5x cells, with rucaparib 10 µM, 100% = cells with rucaparib alone
  viability: 73.9% (active)
[11]; at 0.0195 µM, OCI-C5x cells, without rucaparib
  viability: 71.3% (active)
[11]; at 0.0195 µM, OCI-P5x cells, with rucaparib 20 µM, 100% = cells with rucaparib alone
  viability: 44.2% (active)
[11]; at 0.0195 µM, OCI-P5x cells, without rucaparib
  viability: 53.6% (active)
[11]; at 0.0781 µM, OCI-C5x cells, with rucaparib 10 µM, 100% = cells with rucaparib alone
  viability: 50.9% (active)
[11]; at 0.0781 µM, OCI-C5x cells, without rucaparib
  viability: 54.7% (active)
[11]; at 0.0781 µM, OCI-P5x cells, with rucaparib 20 µM, 100% = cells with rucaparib alone
  viability: 21.8% (active)
[11]; at 0.0781 µM, OCI-P5x cells, without rucaparib
  viability: 31% (active)
[11]; at 0.313 µM, OCI-C5x cells, with rucaparib 10 µM, 100% = cells with rucaparib alone
  viability: 32.6% (active)
[11]; at 0.313 µM, OCI-C5x cells, without rucaparib
  viability: 33.3% (active)
[11]; at 0.313 µM, OCI-P5x cells, with rucaparib 20 µM, 100% = cells with rucaparib alone
  viability: 8.26% (active)
[11]; at 0.313 µM, OCI-P5x cells, without rucaparib
  viability: 10.2% (active)
[11]; at 1.25 µM, OCI-C5x cells, with rucaparib 10 µM, 100% = cells with rucaparib alone
  viability: 20.2% (active)
[11]; at 1.25 µM, OCI-C5x cells, without rucaparib
  viability: 22.5% (active)
[11]; at 1.25 µM, OCI-P5x cells, with rucaparib 20 µM, 100% = cells with rucaparib alone
  viability: 5.66% (active)
[11]; at 1.25 µM, OCI-P5x cells, without rucaparib
  viability: 4.09% (active)
[11]; at 5 µM, OCI-C5x cells, with rucaparib 10 µM, 100% = cells with rucaparib alone
  viability: 7.97% (active)
[11]; at 5 µM, OCI-C5x cells, without rucaparib
  viability: 7.19% (active)
[11]; at 5 µM, OCI-P5x cells, with rucaparib 20 µM, 100% = cells with rucaparib alone
  viability: 5.66% (active)
[11]; at 5 µM, OCI-P5x cells, without rucaparib
  viability: 4.42% (active)
[12]
  remaining NAD: 10 nM (inactive)
[13]
  z-score: -0.215 (inactive) and -1.78 (inactive)
[14]
  log fold change Tl+ flux: 0.0848 (inactive)
[15]
  log fold change Tl+ flux: 0.0465 (inactive)
[16]
  log fold change Tl+ flux: 0.11 (active)
[17]
  log fold change Tl+ flux: -0.0365 (inactive)
[18]
  log fold change Tl+ flux: 0.145 (active)
[19]
  log fold change Tl+ flux: 0.135 (active)
